Screening results as filed in PubChem BioAssay.
FXN GAA850 act – frataxin GAA850 promoter activation; 360,000 tested, 0.56% active; HEK293 lucGAA850 FXN promoter luciferase reporter, 24 h; percent of 10 µM SAHA response; activation, % at 6 µM; AID 540364;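 active = activation above the average of all compounds screened plus 3 SD, cutoff fixed separately per campaign, cut at about 7.5% in these data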
NR0B1 inh – NR0B1 (DAX1) inhibition. P51843. HEK293 Gal4-DAX1 luciferase reporter, luminescence. inhibition, % at 6.75 µM. 340,000 tested, 0.99% active. AID 504766;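 active = inhibition above the mean over all tested compounds plus 3 SD, cut at about 4.2% in these data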;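 also: inhibition shows as a rise in luminescence from relieved DAX1 repression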
HSF1 inhib – HSF1 inhibition; activity change, negative = inhibition, % at 7.5 µM (by protocol); AID 2098; NIH3T3-HGL HSE-luciferase, MG132-induced, luminescence 8 h; stronger effect = lower value; 300,000 tested, 0.77% active;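 active = more than half of replicate wells show activity change below -50%, luminescence cut by over half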;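 also: luciferase reports HSF-1 transcriptional activity via heat shock element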
HSF1 activator – increases HSF-1 driven luciferase reporter signal | NIH3T3-HGL HSF-1 luciferase reporter, MG132, 8 h; 100% = twice DMSO control signal | activation, % at 9 µM | 300,000 tested, 1.7% active | AID 504408;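 active = mean replicate activation of at least 50% with a set share of replicates each reaching 50%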
AHR act – human AHR activation; P35869; AHR-responsive luciferase reporter cells, luminescence; activation, % at 5 µM; 320,000 tested, 2.5% active; AID 2796; in the data active = activation above about 47%
Target sequence (P35869 whole entry, looked up): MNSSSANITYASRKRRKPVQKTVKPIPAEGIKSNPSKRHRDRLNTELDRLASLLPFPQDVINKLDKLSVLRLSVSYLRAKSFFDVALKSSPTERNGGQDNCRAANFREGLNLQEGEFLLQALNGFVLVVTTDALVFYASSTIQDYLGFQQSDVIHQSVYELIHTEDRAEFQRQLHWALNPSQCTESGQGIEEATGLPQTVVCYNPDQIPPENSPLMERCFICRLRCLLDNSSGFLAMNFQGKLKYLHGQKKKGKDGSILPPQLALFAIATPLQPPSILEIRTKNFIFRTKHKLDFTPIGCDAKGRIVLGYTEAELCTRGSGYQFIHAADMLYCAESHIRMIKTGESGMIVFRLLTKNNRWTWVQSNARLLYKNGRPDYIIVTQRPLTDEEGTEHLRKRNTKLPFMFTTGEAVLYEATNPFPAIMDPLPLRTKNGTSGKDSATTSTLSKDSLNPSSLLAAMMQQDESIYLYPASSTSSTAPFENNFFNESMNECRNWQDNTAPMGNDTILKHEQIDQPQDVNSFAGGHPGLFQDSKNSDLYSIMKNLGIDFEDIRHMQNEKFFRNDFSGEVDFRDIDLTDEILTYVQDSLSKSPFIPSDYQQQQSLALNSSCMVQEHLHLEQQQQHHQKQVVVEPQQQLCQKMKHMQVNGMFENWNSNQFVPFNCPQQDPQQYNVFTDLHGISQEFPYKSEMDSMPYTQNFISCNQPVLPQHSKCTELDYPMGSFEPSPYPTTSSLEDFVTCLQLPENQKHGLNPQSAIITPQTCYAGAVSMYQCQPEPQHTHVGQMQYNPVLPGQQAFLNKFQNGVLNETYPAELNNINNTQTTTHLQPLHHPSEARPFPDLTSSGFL
Of the large screens only hits and unclear results are named; the others gave an inactive call. A selection: hits, their analogues and other compounds. The true share with any hit is near 5.4%.

Cc1ccccc1C(=O)Nc1ccnn1C1CCN(C(C)Cc2ccccc2F)CC1 (centres undefined)	none
O=c1c2cc(N3CCOCC3)ccc2[nH]c(=S)n1Cc1ccccc1Cl	none
C[C@]12c3[nH]c4ccccc4c3CCN1C(=O)C(CC(=O)NCCN1CCOCC1)C[C@@H]2C(=O)N1CCCCC1 (some centres undefined)	none (no result: HSF1 inhib, HSF1 activator)
Cc1cc(C(=O)Nc2cc(C)on2)on1	none
Cn1ncc(Cl)c1C(=O)NCC1CCCO1 (centres undefined)	none
O=C(Cc1ccccc1)Nc1ccccc1C(=O)N1CCN(c2ccccc2)CC1	none
Cc1ccc(-c2cc(C(=O)Nc3cccnc3)c3ccccc3n2)o1	HSF1 activator 52
COc1ccc2c3n(nc2c1)CCN=C3c1cc(Cl)c(N)c(Cl)c1	AHR act 61 (no result: HSF1 inhib, HSF1 activator)
CCN1CCN(Cc2c(OC)ccc3ccccc23)CC1	none
C=CCN(CC=C)C(=S)NC(=O)c1ccc(OC)cc1	AHR act 51
O=Cc1ccc(OCc2ccc3ccccc3c2)cc1	HSF1 activator 60
Cc1ccc2cc3cc(C(=O)NCCC(C)C)oc3nc2c1	none
CCNc1ccc(S(=O)(=O)N(C)C)cc1NCC(=O)Nc1ccccc1Br	HSF1 activator 115
COc1ccc(NC(=O)c2cc(-c3ccncc3)nc3ccccc23)c(OC)c1	AHR act 56 (no result: HSF1 inhib, HSF1 activator)
Cc1ccc(CNC(=O)c2ccc[nH]2)cc1	NR0B1 inh 5.6
Cc1ccc2nc(-c3ccccc3NC(=O)CCC(=O)O)c(=O)[nH]c2c1	HSF1 inhib -74 (no result: AHR act)
CCOc1ccc(N(CC(=O)Nc2ccc(F)c(F)c2)S(=O)(=O)c2c(C)noc2C)cc1	NR0B1 inh 4.4
CN(CC(=O)Nc1cccc(F)c1)C(=O)CNS(=O)(=O)c1ccc(N(C)C)c([N+](=O)[O-])c1	NR0B1 inh 4.4
COCCN(C(=O)COC(=O)CCC1CCCCC1)c1c(N)n(Cc2ccccc2)c(=O)[nH]c1=O	none (no result: HSF1 inhib, HSF1 activator, AHR act)
O=c1n(Cc2ccccc2)nc2n1-c1ccccc1SC2	none
Cc1ccc(S(=O)(=O)Nc2c(C)nc3nc(C)[nH]n3c2=O)c(C)c1	none
COc1cccc(C(=O)/C=C2\Sc3ccccc3N2C)c1	AHR act 58
COC(=O)C(C)Sc1ncnc2c1nnn2-c1ccc(F)cc1 (centres undefined)	HSF1 activator 126
CC(c1ccccc1)N1CCN(C(=O)CCl)CC1 (centres undefined)	HSF1 inhib -94
CC(Oc1ccc2c3c(c(=O)oc2c1)CCCC3)C(=O)NCC1CCC(C(=O)O)CC1 (centres undefined)	none
CCOC(=O)CN1CC23C=CC(O2)C(C(=O)Nc2ccc(OCC)cc2)C3C1=O (centres undefined)	none
COc1ccc2oc(-c3ccc(C)c(NC(=O)c4ccc(N5CCOCC5)c([N+](=O)[O-])c4)c3)nc2c1	HSF1 activator 81
CC1CN(C(=O)CN(C)S(=O)(=O)c2ccc3ccccc3c2)CC(C)O1 (centres undefined)	none
Cn1nc(-c2ccccn2)nc2c(=O)n(C)c(=O)nc1-2	HSF1 inhib -94
Cc1ccc(NC(=Nc2ccc(Br)cc2)N2CCOCC2)cc1C	none
CC(C)CN1CCN(Cc2cn(C)c3ccccc23)CC1CCO (centres undefined)	none
O=C1c2[nH]nc(-c3ccccc3O)c2C(c2cccc(Cl)c2)N1Cc1ccco1 (centres undefined)	none
N#CCC(=O)N/N=C/c1ccc(N2N=C(c3ccccc3)CC2c2ccccc2)cc1 (centres undefined)	none
O=C(CSc1nnc(NC(=O)C2CC2)s1)Nc1ccccc1C(F)(F)F	none
COc1ccc(CNC(=S)NCc2ccc(Cl)cc2)cc1OC	none
Cc1ccccc1Nc1nc(-c2cccnc2)nc2ccccc12	none
CN1CCN(C(=O)c2cc([N+](=O)[O-])cc([N+](=O)[O-])c2)CC1	HSF1 inhib -64
c1ccc(-c2cc(-c3nnco3)c3ccccc3n2)nc1	AHR act 62
C=CCOc1ccc2c3c(c(=O)oc2c1)CCCC3	NR0B1 inh 4.3 (no result: HSF1 inhib, HSF1 activator, AHR act)
COc1cc2c(cc1OC)-c1cc(Nc3ccc(C)cc3)nc(=O)n1CC2	none
COc1ccc(/C=N\NC(=O)c2ccccc2Br)cc1COc1ccc(F)cc1	none
CC(C)c1ccc(NC(=O)C2(C)Cc3c(-c4ccc5c(c4)OCO5)ccnc3O2)cc1 (centres undefined)	none (no result: NR0B1 inh, HSF1 inhib, HSF1 activator, AHR act)
CN(CC(=O)Nc1cccnc1)S(=O)(=O)c1ccc(Br)cc1	none
O=C(CSc1nnc(-c2ccco2)n1-c1ccccc1Cl)Nc1cccc(C(=O)O)c1	none
CCC(=O)CCC(=O)c1ccc2ccccc2c1	HSF1 inhib -58
C/C(=N\Nc1ccc(C(=O)O)cc1)c1ccc2c(c1)Nc1ccccc1S2	NR0B1 inh 6.1, AHR act 68
O=C1CCCN1CCNC(=S)Nc1ccccc1	none
c1ccc(-c2cn3c4c(sc3n2)CCCC4)cc1	AHR act 66
CC(C)(C)NC(=O)c1cccc(NC(=O)CSc2ccc(Cl)cc2)c1	HSF1 activator 173
CCOC(=O)C1(Cc2cccc(Cl)c2)CCCN(C(=O)CCSC)C1 (centres undefined)	none
N#CC(C(O)c1ccccc1)N1CCOCC1 (centres undefined)	none (no result: HSF1 inhib, HSF1 activator, AHR act)
CCOC(=O)C1CCCN(CCC(=O)Nc2cc(OC)ccc2OC)C1 (centres undefined)	HSF1 inhib -51
Cc1cc(C)c2c3c(c(-c4ccccc4)n2n1)c(=O)n(C)c(=O)n3C	none (no result: HSF1 inhib, HSF1 activator, AHR act)
Cc1c(-c2nc(-c3ccc(C(F)(F)F)cc3)no2)n(C)oc1=O	AHR act 101 (no result: NR0B1 inh)
COc1cc(/C=N/n2c(C3CCCCC3)n[nH]c2=S)ccc1O	none (no result: AHR act)
CC(C)(C)NC(=O)C(c1ccc(F)cc1)N(Cc1ccccc1Cl)C(=O)c1ccn[nH]1 (centres undefined)	none
CC(=O)Nc1ccc(S(=O)(=O)Nc2nc3ccccc3nc2Nc2ccc3ccccc3c2)cc1	HSF1 activator 106
CSc1nsc(N/N=C/c2ccccc2)c1C#N	AHR act 60.0
CC(C)NC(=O)NC(=O)COc1ccc(Br)cc1Br	HSF1 activator 87
COC(=O)c1cc(-c2ccc3c(c2)OCO3)nc2ccccc12	none
Nc1ccc(Cn2ccc3c4c(N)nc(N)nc4ccc32)cc1	none (no result: HSF1 inhib, HSF1 activator, AHR act)
CCN1C(=S)SC(=O)C1=C1C=C(C)N(Cc2ccco2)C(C)=C1	HSF1 inhib -54
CN(CC(=O)Nc1ccc(Cl)c(C(F)(F)F)c1)C(=O)c1ccc(OCC2CCCO2)cc1 (centres undefined)	none
O=C(O)C(O)Cc1c[nH]c2ccccc12 (centres undefined)	NR0B1 inh 4.7 (no result: HSF1 inhib, HSF1 activator)
Cc1csc(NC(=O)CSCC(=O)Nc2ccccc2)n1	none
COC(=O)c1ccc(NC(=O)C2CC3CCC2C3)cc1 (centres undefined)	none
CCN(CC)P(=O)(Nc1ccc(C)cc1Br)c1ccc(N(C)C)cc1NC(=O)c1ccco1 (centres undefined)	AHR act 49
Cc1cccc(C)c1OCc1cc(C(=O)N2CCN(c3ccccn3)CC2)no1	none
Cc1ccc(N2CC(C(=O)OCC(=O)Nc3ccccc3C)CC2=O)cc1 (centres undefined)	none (no result: HSF1 inhib, HSF1 activator)
COCCn1c(=O)[nH]c2cc(C(=O)N3CCN(c4cccc(Cl)c4)CC3)ccc2c1=O	HSF1 activator 53
